Source: PubChem (National Center for Advancing Translational Sciences (NCATS))
NPSR antagonist – blocks cAMP signaling of the human neuropeptide S receptor; CHO-NPSR cells, cAMP TR-FRET, antagonist mode; Potency, µM (highest dose often 38.3 µM), inactives show at the top dose activity change, negative = inhibition, usual class: inhibitors; hit rate 1% among 220,000; further: potency means the concentration at half of the fitted maximal effect; nearly all actives have a fitted effect of over 50% in size
IMPase inh – cell-permeable inhibitors of inositol monophosphatase (IMPase) | P97697 | AID 901 | 120,000 tested, under 10 active | CHO-M1 cells, IP1 accumulation, HTRF TR-FRET ratio | inhibition (IP1 accumulation), % at 46.1 µM; active means well fitted curve in the direction sought with a large enough effect in the signal ratio, not every such curve was filed as active; inconclusive means small, poorly fitted or top-dose-only effect, or a change in a side signal; inactive means no such curve, though single readings can be large or run the other way; the % refers to the signal ratio;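 further: cells stimulated with carbachol in lithium chloride buffer; plate controls were DMSO basal wells for no effect and reference inhibitor wells for full effect; higher means more IMPase inhibition seen as more IP1 and lower FRET ratio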
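The IP-One HTRF competitive assay in carbachol-stimulated CHO-M1 cells quantifies cellular IP1. Compounds spanned up to 46 uM final, and activity is expressed as AC50 from concentration-response fits of the ratio and donor data.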
ALDH1A1 block – blocks purified human ALDH1A1 activity | P00352 | Purified ALDH1A1, NADH fluorescence, propionaldehyde substrate | Potency, µM (top dose mostly 75.3 µM), for the others: top-dose activity, negative = inhibition, usual class: inhibitors | hit rate 7.3% among 220,000 | AID 1030; active means well fitted inhibition curve with a large enough effect, not every such curve was filed as active; inconclusive means small, poorly fitted or top-dose-only effect, or another doubt; inactive means no such curve, though single readings can be large or run the other way;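 further: potency means the concentration at half of the fitted maximal effect; plate controls were no enzyme wells and a reference inhibitor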
ALOX12 inhib – inhibitors of human 12-lipoxygenase (ALOX12). P18054. purified 12-hLO, xylenol orange hydroperoxide absorbance. Potency, µM (doses to about 57.1 µM), inactives show at the top dose activity change, negative = inhibition, hits mostly inhibitors. hit rate 0.12% among 150,000. AID 1452; further: potency means the concentration at half of the fitted maximal effect; nearly all actives have a fitted effect of over 55% in size
Target sequence (P18054 whole entry, looked up): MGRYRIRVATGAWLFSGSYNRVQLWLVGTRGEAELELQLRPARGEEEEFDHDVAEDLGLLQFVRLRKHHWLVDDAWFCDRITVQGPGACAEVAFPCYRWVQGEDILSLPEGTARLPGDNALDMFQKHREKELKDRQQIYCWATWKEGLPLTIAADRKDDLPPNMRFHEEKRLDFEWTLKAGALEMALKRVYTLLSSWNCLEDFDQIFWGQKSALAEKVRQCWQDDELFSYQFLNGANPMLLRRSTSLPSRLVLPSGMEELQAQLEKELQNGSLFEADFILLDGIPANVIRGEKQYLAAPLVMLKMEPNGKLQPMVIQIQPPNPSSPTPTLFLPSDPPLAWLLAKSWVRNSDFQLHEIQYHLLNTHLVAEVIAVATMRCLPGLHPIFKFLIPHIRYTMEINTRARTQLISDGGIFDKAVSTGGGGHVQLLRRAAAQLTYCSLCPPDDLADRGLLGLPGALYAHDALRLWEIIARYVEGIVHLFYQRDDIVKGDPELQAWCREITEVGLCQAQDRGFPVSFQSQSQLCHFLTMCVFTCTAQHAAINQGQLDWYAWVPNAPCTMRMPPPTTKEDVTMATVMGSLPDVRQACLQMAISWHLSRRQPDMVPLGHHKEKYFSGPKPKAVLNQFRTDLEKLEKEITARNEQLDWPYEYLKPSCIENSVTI
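Xylenol orange chromogenic assay: hydroperoxide from 12hLO oxidises Fe(II), giving red-shifted Fe(III)-XO absorbance. Conditions: 150 nM enzyme, 40 uM arachidonic acid, 25 mM Hepes pH 7.0, 0.01% Triton X-100, 30 min, room temperature.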
IMPase Li inh – IMPase inhibition in cells with lithium potentiation | CHO-M1 cells, IP1 TR-FRET (IP-One), carbachol + lithium | Potency, µM (doses to about 59.4 µM), for the others: top-dose activity, negative = IMPase inhibition, hits mostly inhibitors | hit rate 0.35% among 210,000;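 further: IP1 builds up when IMPase is blocked and the TR-FRET signal falls; potency means the concentration at half of the fitted maximal effect; plate controls were basal vehicle for no effect and high inhibitor control for full effect; nearly all actives have a fitted effect of over 50% in size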
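Lithium-sensitised IP1 accumulation assay; M1-expressing CHO cells treated 30 min at 37C with compound. Competitive antibody detection by time-resolved FRET followed a 10 min room-temperature lysis step.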
HPGD inh – HPGD (human) dehydrogenase inhibition; purified HPGD, NADH fluorescence kinetic, PGE2 substrate; Potency, µM, for the others: at the top dose activity change, negative = inhibition, hits mostly inhibitors; hit rate 4.3% among 150,000; AID 894; active means well fitted inhibition curve with a large enough effect, not every such curve was filed as active; inconclusive means small, poorly fitted or top-dose-only effect, or another doubt; inactive means no such curve, though single readings can be large or run the other way; further: potency means the concentration at half of the fitted maximal effect
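20 nM HPGD preincubated 15 min at room temperature with compound in 50 mM Tris-HCl pH 8, 0.01% Tween 20. Started with 1 mM NAD+ and 30 uM prostaglandin E2; NADH fluorescence (360/450 nm) read 5 times over 30-s intervals, last minus first.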
* marks the source's active call; other numbers are inactive results; ? = inconclusive; . = not tested or not shown; ! = a repeat was not active; [ ] = remark or other dose. Rows were chosen to be rich in hits. Some 8.9% of all compounds tested hit in one or more screens of this group. Unless noted, the call rests on the fitted dose curve; in most records, active means well fitted curve in the direction sought with a large enough effect; inconclusive means small, poorly fitted or top-dose-only effect, or another doubt; inactive means no such curve, though single readings can be large; an effect the other way counts as inactive or inconclusive. Unless noted, on the % scale 0 is the no-effect control and ±100 the full control effect.

SMILES | NPSR antagonist | IMPase inh | ALDH1A1 block | ALOX12 inhib | IMPase Li inh | HPGD inh
O=C(O)c1cc(=O)c2ccccc2[nH]1 | -23%[46.1 µM] | -5 | -5% | -3% | 4% | -27%
C=CCNC(=O)NC(=O)COC(=O)/C(C#N)=C/c1ccc(OC)cc1 | 3% | . | 25µM* | . | 1% | .
Cc1cccc(C)c1NC(=S)N/N=C1\CC2CC=CC12 (stereo unspecified) | -7% | . | 11µM* | . | 0% | .
CC(=O)Nc1ccc(S(=O)(=O)Nc2nc3ccccc3nc2N2CCc3ccccc3C2)cc1 | -14% | . | 11µM* | -3% | 3% | -24%
COc1ccc(C)cc1N(C)C(=O)CCc1nc(-c2ccccc2F)no1 | . | -3 | . | . | . | .
O=C(COc1ccc(/C=N/NS(=O)(=O)c2ccccc2)cc1)Nc1ccc(F)cc1 | -21%[46.1 µM] | 2 | -3% | -7% | . | .
O=C(CSc1nc2[nH]ncc2c(=O)n1-c1ccccc1)N1CCCCCC1 | 6% | . | 5µM* | . | 9% | .
COC(=O)CCCCCc1ccc(C(C)=O)s1 | 13%[46.1 µM] | ? | -1% | -3% | 10µM* | ?
O=C(CN1CCSCC1)N1CCc2[nH]c3ccc(Br)cc3c2C1 | -4%[46.1 µM] | 9 | 15µM* | -3% | 11% | -6%
O=C(CSc1nc2ccccc2c(=O)n1-c1ccccc1)N1CCC1 | 9% | . | ? | . | 3% | .
Cc1ccc(N2C(=O)CS(=O)C(c3ccccc3)C2=O)cc1C (stereo unspecified) | 3% | . | 3.5µM* | . | 6% | .
COCCNC(=S)Nc1ccc2[nH]c(=O)[nH]c2c1 | 6% | . | 25µM* | . | 20% | .
c1ccc(Cn2c(NCc3ccncc3)nc3ccccc32)cc1 | -3% | . | 25µM* | . | 6% | .
CCN(CC)CCOC(=O)c1ccc(NC(=O)c2cn(-c3ccccc3)nc2-c2cccs2)cc1 | -35% | . | -3% | . | 29% | .
COc1cccc(-n2nnc3c(=O)n(CC(=O)N4CCC(Cc5ccccc5)CC4)cnc32)c1 | -8%[46.1 µM] | 3 | 2µM* | -3% | 8%[38.3 µM] | -25%
Cn1nnc(NC(=O)c2ccc(C(C)(C)C)cc2)n1 | 0%[46.1 µM] | 2 | -2% | -5% | 1%[38.3 µM] | -6%
Cn1nc(C(=O)Nc2nnc(C3CC3)s2)c2ccccc2c1=O | -12% | . | 13µM* | . | -5% | .
CC1CCC(NC(=S)NCCN(C)C)CC1 (stereo unspecified) | 18% | . | 1.6µM* | . | 12% | .
Cc1ccccc1C(=O)c1cccn1CC(=O)NCC1CCCO1 (stereo unspecified) | -10%[46.1 µM] | ? | -3% | -7% | . | .
C/C(CC(C)(C)C1CCCCC1)=N\NC(N)=S | 3.2µM* | -1 | ? | ? | 29%[38.3 µM] | -11%
CCc1ccccc1OCc1nc2ccc(S(=O)(=O)N3CCOCC3)cc2[nH]1 | -12%[46.1 µM] | -3 | ? | 4% | 21%[38.3 µM] | -21%
O=C1COc2ccc(C(=O)CCl)cc2N1 | 11% | . | 0.11µM* | . | . | .
C=CCOC(=O)C1=C(C)OC(N)=C(C#N)C1c1ccc2c(c1)OCO2 (stereo unspecified) | 0%[46.1 µM] | 9 | ? | -29% | 28%[38.3 µM] | ?
CCOc1ccc(/C=C(/NC(=O)c2ccc(Cl)cc2)C(=O)O)cc1OCC | 14% | . | . | . | . | .
CNC(CC(=O)c1ccc([N+](=O)[O-])cc1)C(Cl)(Cl)Cl (stereo unspecified) | ? | 9 | 0.56µM* | -8% | 8% | 10µM*
SMILES | NPSR antagonist | IMPase inh | ALDH1A1 block | ALOX12 inhib | IMPase Li inh | HPGD inh
CC(C)c1ccc(COc2ccc(C(=O)N3CCOCC3)cc2)cc1 | -12% | . | ? | . | 13% | .
CCCCN(CCCC)CCNC(=O)CSCc1ccc(C)cc1 | 5% | . | 28µM* | . | 14% | .
CCN(CC)C(=O)CSc1nnc([C@@H](N)Cc2ccccc2)o1 | -9%[46.1 µM] | -6 | 3% | 4% | -7%[38.3 µM] | -4%
O=C(NC(NCc1cccnc1)C(Cl)(Cl)Cl)c1cccc2ccccc12 (stereo unspecified) | 7% | -8 | 6% | -3% | 7% | -14%
NC(N)=NS(=O)(=O)c1ccc(NC(=S)NC(=O)c2ccc(Br)cc2)cc1 | 0% | . | 10µM* | . | -5% | .
CC(C)N(Cc1nccn1C)C(=O)c1ccc(OC2CCN(C(=O)C3CC3)CC2)cc1 | -11% | . | 6% | . | 10% | .
CN(C)c1ccc(NS(=O)(=O)c2ccc(-c3csnn3)cc2)cc1 | 31% | . | 8.9µM* | . | . | .
C=CCN1C(=O)/C(=C/c2ccc(O)c(OC)c2)S/C1=N/c1nccs1 | -5% | . | 1µM* | -12% | 4% | -17%
CN1CCc2nc(SCC(=O)Nc3ccc(OC(F)(F)F)cc3)c(C#N)c(-c3cccs3)c2C1 | -58% | . | 3.2µM* | -5% | 3% | -24%
Cc1ccc(S(=O)(=O)N(CC(=O)N/N=C/c2ccco2)c2cc(Cl)cc(Cl)c2)cc1 | -32% | . | ? | -20% | 1% | -18%
Cc1ccccc1OCC(O)Cn1c(SC(C)C)nc2c1c(=O)[nH]c(=O)n2C (stereo unspecified) | -3%[7.67 µM] | -1 | 7.1µM* | -21% | 6%[38.3 µM] | 14µM*
COc1ccc2nc(SCC(=O)Nc3ccc(S(=O)(=O)N4CCCC4)cc3)c(C#N)cc2c1 | -15%[46.1 µM] | -10 | ? | -7% | 12%[38.3 µM] | -13%
O=C1NCCCC1C(=O)N/N=C/c1cccc([N+](=O)[O-])c1 (stereo unspecified) | -15% | . | -10% | . | . | .
Cc1ccc(CSCC(=O)N2CCOCC2)cc1 | 2%[46.1 µM] | -10 | 25µM* | 9% | 7%[38.3 µM] | -14%
COc1ccc(OC)c(C(=O)COC(=O)C2CC3CCCC(C2)C3=O)c1 (stereo unspecified) | -15%[46.1 µM] | 10 | 7.1µM* | 0% | 44%[38.3 µM] | -24%
CC(Cc1n[nH]c(=S)o1)c1ccccc1 (stereo unspecified) | 0% | . | 18µM* | . | 6% | .
CCN1C(=O)CCCc2ccccc21 | 13% | . | -2% | . | 4% | .
O=C(NCc1ccco1)C1(c2ccc(Br)cc2)CCCC1 | -15%[46.1 µM] | 0 | 0.18µM* | 8% | 41%[38.3 µM] | -16%
COC(=O)COc1ccc(S(=O)(=O)NCCC2=CCCCC2)cc1 | -14%[46.1 µM] | -7[1.84 µM] | 22µM* | 7% | 17%[38.3 µM] | -1%
COc1cccc(C2c3[nH]c4ccccc4c3CCN2C(=O)Cn2cncn2)c1OC (stereo unspecified) | -10% | . | 9.5µM* | . | 27% | .
COc1cc(OC)cc(C(=O)NC(=S)Nc2ccc3c4c(cccc24)CC3)c1 | -20%[46.1 µM] | -2 | 7.9µM* | 1% | -3% | -13%
N#CC1=C(SCC(=O)c2ccccc2)NC2=C(C(=O)CCC2)C1c1ccco1 (stereo unspecified) | -40%[46.1 µM] | 5 | 8.9µM* | ? | 2%[38.3 µM] | ?
COCCNC(=O)c1cc(-c2ccccc2OC)on1 | 7%[46.1 µM] | -1 | ? | -8% | 5%[38.3 µM] | ?
